Assay outcomes: PubChem, National Center for Advancing Translational Sciences (NCATS)
In the library only some 6.6% were active in any assay of this set; here they are far more common.
TGFb SMAD3 inh: qHTS for Inhibitors of TGF-b; HepG2 CAGA-GFP TGF-b/SMAD3 reporter, GFP fluorescence, 18 h; TGF-beta stimulated, 500 pg/mL final; Potency, µM (titrated, usually from 46.1 µM), for inactives: at the highest dose activity, negative = inhibition, usual class: inhibitors; actives 1.2% (n = 410,000); note: % is set by controls: 0 for no effect and ±100 for the full control effect; nearly all actives have a fitted effect of over 65% in size
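Using HEPG2 CAGA-GFP reporter cells at 1000 cells/well, we pinned test compounds, stimulated with recombinant TGF-beta (500 pg/mL final) and measured total well GFP after 18 h.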
KB-3-1 tox: qHTS assay for MDR1-selective chemotherapeutics: Primary screen using the parental adenocarcinoma cell KB-3-1; KB-3-1 viability, CellTiter-Glo ATP luminescence, 72 h; actives 1.4% (n = 400,000); Potency, µM (series often up to 46.1 µM), hits mostly cytotoxic; note: % is set by controls: 0 for no effect and ±100 for the full control effect; nearly all actives have a fitted effect of over 60% in size
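Multi-concentration cytotoxicity screen in KB-3-1 cells grown in DMEM lacking phenol red with 10% FBS. After 72 h at 37 °C with compound, ATP-dependent luminescence was recorded.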
HT1080 IDH1KD tx: qHTS for induction of synthetic lethality in tumor cells producing 2HG: qHTS for the HT-1080-IDH1KD cell line; AID 686971, 2013; Potency, µM (highest dose often 46.1 µM), without a hit: at the top dose activity, negative = toxicity, most hits filed as cytotoxic; actives 2% (n = 360,000); HT-1080 IDH1 knockdown viability, ATP luminescence, 48 h;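 note: 0% = DMSO wells and -100% = cell-free medium wells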
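After a 2 h attachment period, IDH1KD HT-1080 cells took pin-transferred compound for 48 h at 37 °C; ATP-based luminescence after 10 min room-temperature reagent incubation reported viability.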
HT1080-NT tox: qHTS for induction of synthetic lethality in tumor cells producing 2HG: qHTS for the HT-1080-NT fibrosarcoma cell line; Potency, µM (top dose mostly 46.1 µM), for the others: at the top dose activity, negative = less viability, most hits filed as cytotoxic; actives 1.6% (n = 360,000); HT-1080-NT fibrosarcoma viability, CellTiter-Glo ATP luminescence, 48 h; AID 686970, 2013;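 note: NT is the 2HG producing partner of a matched IDH1 knockdown line; 0% = DMSO-treated cells and -100% = media-only wells without cells; nearly all actives have a fitted effect of over 55% in size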
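Read-out is CellTiter-Glo luminescence after 10 minutes at room temperature, following 48 hours' compound treatment of HT-1080-NT cells (750 cells/well, RPMI, 5% FBS, 37 degrees C).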
HepG2 viability: qHTS for Inhibitors of TGF-b: Cytotox Counterscreen. HepG2 CAGA-GFP viability, ATP luminescence, 18 h. Potency, µM (top dose mostly 46.1 µM), for the others: at the top dose activity change, negative = cytotoxicity, most hits filed as cytotoxic. actives 0.76% (n = 410,000). AID 588856, 2011
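HepG2 CAGA-GFP cells (1000/well, DMEM with 1% FBS) received compound, then TGF-beta at 500 pg/mL final, and were incubated 18 hours at 37 degrees C. Viability was read by CellTiter-Glo luminescence. Media-only wells were set as complete cell-killing and DMSO as no toxicity.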
KB-V1 cytotox: qHTS assay for MDR1-selective chemotherapeutics: Primary screen using the drug-selected MDR subline cells KB-V1; KB-V1 MDR cells viability, CellTiter-Glo, 72 h; Potency, µM (top dose mostly 46.1 µM), most hits filed as cytotoxic; actives 3.4% (n = 400,000); note: % is set by controls: 0 for no effect and ±100 for the full control effect; nearly all actives have a fitted effect of over 60% in size
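KB-V1 MDR subline cells in DMEM (phenol-red free, 10% FBS) exposed to compounds in qHTS concentration series for 72 h at 37 degrees C. Viability read by CellTiter-Glo luminescence; concentration-effect curves fitted after normalization and correction.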
* = called active by the depositor; i = inactive; u = inconclusive; x = no result given. Calls come from the whole dose curve; as a rule, active = well fitted curve in the direction sought with a large enough effect; inconclusive = small, poorly fitted or top-dose-only effect, or another doubt; inactive = no such curve, though single readings can be large; an effect the other way counts as inactive or inconclusive. Potency is the fitted concentration of half-maximal effect.

SMILES	TGFb SMAD3 inh	KB-3-1 tox	HT1080 IDH1KD tx	HT1080-NT tox	HepG2 viability	KB-V1 cytotox
CCN1CCN(c2ccc(NC(=O)c3ccc(Br)o3)cc2)CC1	5.1%	i	-4.7%	-5.3%	-13.3%	i
O=[N+]([O-])c1cc(-n2cccc2)ccc1N1CCOCC1	u	u	12.6%	8.2%	-8.5%	6.51µM*
Cc1ccc(N(CC(O)Cn2c3ccccc3c3ccccc32)S(=O)(=O)c2ccc(F)cc2)cc1 (configuration not stated)	8.91µM*	x	x	x	14.1µM*	x
COc1ccc(-c2cc(C(=O)N(C)CC(=O)Nc3ccccc3C(F)(F)F)c3ccccc3n2)cc1OC	3.7%	i	-27.7%	u	-28.2%	i
Cn1nc([N+](=O)[O-])nc1Oc1ccc(C(C)(C)C)cc1	8.9%	i	17.7%	5.3%	4.6%	14.6µM*
COc1ccc(/C=C/C(=O)NC(=S)NNC(=O)c2c(-c3ccccc3)noc2C)cc1	-0.7%	u	u	-12.6%	0.5%	7.31µM*
CCn1c(-c2ccc(N(C)C)cc2)nc2ccccc21	u	13µM*	u	-1.8%	-33.4%	16.4µM*
COc1ccc(/C=c2/sc3n(c2=O)C(c2ccccc2OC)C2=C(N=3)c3ccccc3CC2)cc1O (configuration not stated)	u	u	25.9µM*	u	-28.0%	u
CCOc1ccc(C2c3c(-c4cc(C)ccc4O)n[nH]c3C(=O)N2Cc2cccnc2)cc1OCC (configuration not stated)	-16.9%	i	x	x	-18.2%	i
COc1ccc(C=CC(=O)c2ccc([N+](=O)[O-])cc2)cc1	0.0%	i	-20.1%	12.2%	14.5%	i
CCc1ccc(NC(=O)CSc2nc3ccccc3c(=O)n2CCNC(C)=O)cc1	-1.2%	i	x	x	-2.4%	i
Cc1cccc2cc(C#N)c(NCCNS(=O)(=O)c3ccccc3)nc12	11.9%	i	-4.0%	2.4%	-19.5%	u
COc1ccc(CCN2CCCn3c2nc2c3c(=O)[nH]c(=O)n2C)cc1OC	18.6%	u	18.4µM*	u	7.1%	i
COc1ccc(CNC(=O)C2CC(c3ccc(OC)cc3)=NO2)cc1 (configuration not stated)	26.2%	i	-9.3%	-1.4%	1.7%	i
CCOc1ccc(Nc2cc(C)nc(-n3nc(C)cc3C)n2)cc1	u	0.411µM*	0.411µM*	u	-21.3%	u
CNC(=S)N1N=C(c2ccc(C)cc2)CC1c1ccc(Cl)cc1 (configuration not stated)	-6.7%	i	1.7%	2.6%	-22.8%	i
COC(=O)CC1(CC(N)=O)SCCS1	u	u	u	-4.5%	14.1µM*	i
O=C(O)c1ccc(N/N=C/c2ccc(-c3ccc(Br)cc3)o2)cc1	4.4%	i	23.1µM*	25.9µM*	8.2%	i
COc1ccc2nc(N3CCCC(C(=O)NCCc4ccc(OC)c(OC)c4)C3)sc2c1 (configuration not stated)	-4.4%	i	11.4%	-23.0%	-3.2%	i
O=C(CSc1nc2ccccc2c(=O)n1CCCN1CCOCC1)NC12CC3CC(CC(C3)C1)C2	u	i	1.2%	-8.9%	-37.7%	9.2µM*
CCOc1ccc(Nc2oc(/C=C/c3cccc(OC)c3)nc2C#N)cc1	u	i	x	x	-14.6%	i
N=c1c2c(n(Cc3ccc([N+](=O)[O-])cc3)c3c1CCC3)CCCC2	-3.1%	i	-2.2%	3.0%	0.4%	i
